In PubChem BioAssay AID463173 (ICCB-Longwood Screening Facility, Harvard Medical School, 2010):
Among all 52,000 compounds or so, about 4,300 (8.3%) were called active. The full list was thinned out, with actives kept by preference. A number with no mark means an inactive call. No stated cut-off is given here; in the data, active means survival mostly below about 52% (no sharp cut-off); inactive means mostly above about 56%.

Test system: DeltatarO mutant
Assay: growth inhibition of S. aureus wild type versus tarO mutant, primary screen, teichoic acid synthesis inhibitors, RN4220, OD600 (AID 463173)
Settings: OD600, 18 h, active compounds read low, screened at 18.75 µg/mL (by protocol)

Compound | survival
CCCc1cnc2c(c1SCC(=O)N1CCC(C)CC1)c(=O)n(C)c(=O)n2C | 96%
O=C(COc1ccccc1)Nc1nnc(S(=O)(=O)N2CCCC2)s1 | 39% (active)
Cc1ccc(C)c(NC(=O)CCOc2ccccc2)c1 | 77%
Cc1ccc(Cc2cn3cc(-c4ccccc4)nc3s2)cc1 | 66%
COc1ccc(CCN2C(=O)CN(C3CCCCCC3)C(=O)C2c2ccc(OC(C)C)c(OC)c2)cc1OC (stereo not given) | 89%
CC(=O)c1ccc(NC(=O)c2nc(-c3ccccc3)n(-c3ccc(C)cc3)n2)cc1 | 60%
O=C(NC1CCCC1)C(c1ccccc1)N(Cc1ccccc1F)C(=O)c1ccco1 (stereo not given) | 102%
CCCc1ncc(C(O)c2ccccc2OC)n1C (stereo not given) | 85%
COc1ccc(C)cc1NC(=O)c1cc(S(=O)(=O)NCCC2=CCCCC2)ccc1F | 105%
O=C(Cn1ccc2cc(S(=O)(=O)N3CCCCC3)ccc21)NCCc1ccccc1Cl | -4% (active)
CCOC(=O)c1c(C)oc2nc(C)nc(NCCc3ccc(OC)c(OC)c3)c12 | 94%
Cc1ccc(S(=O)(=O)c2nnn3c2nc(N(C)Cc2ccccc2)c2cc(Cl)ccc23)cc1C | 108%
CC(C)C(=O)Nc1nnc(S(=O)(=O)N2CCc3ccccc32)s1 | 78%
CCN(CC)S(=O)(=O)c1nnc(NC(=O)COc2ccc(C)cc2)s1 | 88%
CC(=O)N1CCOc2cc(S(=O)(=O)Nc3cc(C(F)(F)F)ccc3Cl)c(C)cc21 | 94%
COc1ccc(CC(=O)Nc2sc3c(c2C(=O)Nc2ccc(C)cc2)CCCCC3)cc1 | 131%
Cc1ccc2c(c1)c(=O)c(C(=O)c1ccc3c(c1)OCO3)cn2Cc1ccc(Cl)cc1 | 46% (active)
CC(=O)N1CCc2cc(Br)cc(S(=O)(=O)CCC(=O)N3CCN(c4ccccc4)CC3)c21 | 53% (active)
Cc1oc2ccc(O)c(CN3CCCC3)c2c1C(=O)Nc1cccc(Cl)c1C | 71%
CCC(CC)C(=O)N1c2ccccc2C(C)(c2ccccc2)CC1(C)C (stereo not given) | -5% (active)
CC(=O)N1CCc2c(sc3c2c(=O)n(-c2ccccc2)c(=O)n3CC(=O)Nc2ccccc2)C1 | 91%
COc1ccc(CC(=O)Nc2ccc(-c3nc4ccccc4s3)c(C)c2)cc1OC | 37% (active)

Compound | survival
Cc1ccc(CCNC(=O)c2ccc(CSCc3ccccc3C)o2)cc1 | 32% (active)
Cc1cc(C)cc(NC(=O)c2sc3nc4n(c(=O)c3c2C)N=C(c2ccccc2)CS4)c1 | 69%
Cc1cccc(NC(=O)CSc2nc3n[nH]c(C)c3c(=N)n2-c2cccc(Cl)c2)c1 | 55%
COc1cccc2cc(-c3nc(-c4ccc(C)cc4)c(C)s3)c(=O)oc12 | 46% (active)
CCN1CCN(c2c(S(=O)(=O)c3ccc(Cl)cc3)cnc3ccccc23)CC1 | 77%
CCOc1cc2sc(N3CCC(C(=O)Nc4ccc(C(C)C)cc4)CC3)nc2cc1Br | 75%
COc1cc(NC(=O)N2CCc3c(sc4c3CCCC4)C2c2ccccc2)cc(OC)c1OC (stereo not given) | 103%
CCCCN(CC)CCNC(=O)C1CCCN(S(=O)(=O)c2cccc3nsnc23)C1 (stereo not given) | 117%
Cc1c(Cl)ccc2sc(N3CCN(C(=O)CCS(=O)(=O)c4ccc(F)cc4)CC3)nc12 | 0% (active)
Cc1ccc(NC(=O)c2ccc(NC(=O)N3CCSc4ncccc43)cc2)c(C)c1 | 86%
Cc1ccc(CNC(=O)c2c(-c3ccc(F)cc3F)noc2C)o1 | 77%
O=C(c1ccco1)N1CCN(c2ncnc3sc4c(c23)CCC4)CC1 | 36% (active)
Cc1ccccc1-c1nc(CS(=O)CC(=O)N2CCN(c3cc(Cl)ccc3C)CC2)c(C)o1 (stereo not given) | 30% (active)
CCCCN(C)CCNC(=O)c1cc2c(=O)n(C)c3ccccc3c2n1C | 90%
Nc1nc(N)c(S(=O)(=O)c2ccccc2)c(Nc2ccc(Br)cc2)n1 | 44% (active)
Cc1cccc(CC(=O)NCCc2csc(-c3ccc(C(F)(F)F)cc3)n2)c1 | 101%
COc1ccc(CNc2nc(-c3ccco3)nn2C(=O)CC(C)C)cc1 | 103%
CCOc1ccc(N2CC(c3nc4ccccc4n3Cc3cccc(Cl)c3)CC2=O)cc1 (stereo not given) | 37% (active)
COc1ccc(NC(=O)c2sc3nc(-c4cc5ccc(OC)cc5oc4=O)[nH]c(=O)c3c2C)cc1 | 46% (active)
Cc1ccc(NC(=O)CSc2nnc(COc3ccc(Cl)cc3)o2)cc1 | 49%
COc1ccc(N(C)C(=O)Cn2cc(S(=O)(=O)N3CCN(c4ccccc4F)CC3)c3ccccc3c2=O)c(OC)c1 | 97%
Cc1cc(C)n(-c2nc(C)c(C)c(=O)n2CC(=O)Nc2ccc(OC(F)(F)F)cc2)n1 | 90%

Compound | survival
CC(=O)c1ccc(NC(=O)CSc2ccc3nnc(CCNS(=O)(=O)c4ccc(C)cc4)n3n2)cc1 | 67%
COc1cccc2cc(C(=O)N3CCCCC3)c(=O)oc12 | 85%
Cc1ccc(Cc2nc3ccccc3nc2SCC(=O)N2CCN(c3ccccc3F)CC2)cc1 | 49%
COc1cc(-c2cc(OC)c3c(C)oc(C)c3c(=O)c2)ccc1OC(=O)c1ccc(C)cc1 | 88%
CC(=O)c1cccc(Nc2cc(C)nc3nc(-c4ccccc4C)nn23)c1 | 90%
CCN(CC)S(=O)(=O)c1nnc(NC(=O)COc2cccc(C)c2)s1 | 94%
Cc1nc(-c2ccccc2)sc1-c1ccc(SCC(=O)NCc2ccc(Cl)cc2)nn1 | 52%
Nc1nc2nc(-c3ccccc3)cc(=O)n2[nH]1 | 84%
Cc1ccccc1NC(=O)c1sc2nc3n(c(=O)c2c1C)N=C(c1ccccc1)CS3 | 88%
CC(C)C(=O)Nc1ccc(N2CCN(C(=O)c3ccccc3)CC2)cc1 | 101%
COC(=O)CC1Oc2ccccc2-n2cc(-c3ccc(Cl)cc3)nc21 (stereo not given) | 69%
CCCCCc1nn2cc(-c3ccccc3)nc2s1 | 105%
O=C(CN1C(=O)COc2ccc(S(=O)(=O)Nc3ccccc3)cc21)Nc1cccc(Cl)c1 | 96%
COC(=O)c1ccc(Cn2c(SCC(=O)NCc3ccccc3)nc3ccccc32)cc1 | 102%
COc1ccc2[nH]c(=O)c(CN(Cc3ccco3)C(=S)NCc3ccco3)cc2c1 | 65% (active)
CC(O)Cc1nsc(NC(=O)c2cccs2)n1 (stereo not given) | 81%
CCOc1ccc(N(CC)S(=O)(=O)N2CCCC(C(=O)Nc3ccc(NC(C)=O)cc3)C2)cc1 (stereo not given) | 84%
COc1cccc(S(=O)(=O)N2CCN(Cc3ccc4c(c3)OCO4)CC2)c1 | 75%
CCOc1ccccc1N(C)C(=O)c1sc2nc3n(c(=O)c2c1C)CCCC3 | 64%
CCOc1ccc(NC(=O)N2CC=C(c3c[nH]c4ccccc34)CC2)cc1 | 83%
CC(C)(C)OC(=O)N1CCC(c2c(C(=O)N3CCN(c4ccccc4)CC3)cnn2-c2ccccc2)CC1 | 81%
O=C(Nc1cccc(C(F)(F)F)c1)c1cccs1 | 95%

Compound | survival
Cc1ccccc1OC(=O)c1snnc1C | 90%
COc1ccc(-c2noc(CN(C(=O)C(C)Oc3ccc(C)cc3)C(C)C)n2)cc1 (stereo not given) | 63%
CCCSc1oc(-c2ccco2)nc1S(=O)(=O)c1ccc(Cl)cc1 | 51%
Cc1ccc(C(=O)N2CCN(c3ccccc3)CC2)cc1 | 87%
Cc1nc(-c2cccnc2)sc1CCNS(=O)(=O)c1ccc(F)cc1 | 75%
COC(=O)C1CCN(S(=O)(=O)c2cc3c4c(c2)C(C)C(=O)N4CCC3)CC1 (stereo not given) | 99%
COc1ccc(/C=C\c2onc(C)c2S(=O)(=O)N2CCC(C(=O)Nc3ccc(Cl)cc3)CC2)cc1 | 65%
O=C1OC(Nc2ccccc2C(F)(F)F)c2ccccc21 (stereo not given) | 45%
CC(C)CCNC(=O)Cn1c(-c2cccs2)cc2cc(F)ccc21 | 94%
CCN(CCCNC(=O)c1cc2c(=O)n(CC)c3ccccc3c2s1)c1cccc(C)c1 | 42% (active)
COc1ccc(CCNC(=O)CCCn2c(=O)c3cccn3c3ccccc32)cc1OC | 61%
CN(C)c1ccc(C(CNS(=O)(=O)c2ccc(Cl)cc2)N2CCOCC2)cc1 (stereo not given) | 37% (active)
CCC(=O)N1c2ccc(S(=O)(=O)CCC(=O)NCc3ccccc3OC)cc2CC1C (stereo not given) | 90%
CCc1ccc(-n2c(=O)c3c(C)c(C(=O)N(C)C)sc3n(CC(=O)Nc3cc(Cl)ccc3C)c2=O)cc1 | 131%
COc1ccc(C)cc1NC(=O)C1CCN(S(=O)(=O)c2ccc3[nH]c4c(c3c2)CCCCC4)CC1 | 94%
O=C(NC1CC(=O)N(c2ccccc2)C1)c1cc2ccccc2o1 (stereo not given) | 89%
CCOc1ccc(OCC)c(S(=O)(=O)n2cnc3cc(C)c(C)cc32)c1 | 104%
COc1cccc(C(=O)CN2CCN(S(=O)(=O)c3ccc(Cl)cc3)CC2)c1 | 74%
Cc1cc(C)c(NC(=O)CN(C)S(=O)(=O)c2ccc3c(c2)c(=O)n(C)c(=O)n3C)c(C)c1 | 81%
